Measurements as given in the supplement of paper PMC6411743.
± gives the standard deviation of the averaged measurements. The full data set covers some 6,500 targets. This sample favours those with the largest changes.

Assays:
Experiment in all cases: NP40-soluble protein abundance relative to vehicle (solubility fold change) (ratio); higher = more soluble protein in presence of ATP
[1] = target: A0A075B6F5|F5GXR6|Q8IUG5|Q8IUG5-2 (UniProt Q8IUG5)
How it was run: (§1)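 Jurkat crude lysate (Dounce-homogenised) was treated with eight concentrations from 0.1 to 10 mM for 10 min at room temperature, then 3 min at 37 °C. It was solubilised with 0.8% NP40 and benzonase (60 min, 4 °C) and ultracentrifuged, and the supernatant was TMT-labelled for LC-MS/MS. Intensities were vsn-normalised, and the value is the fold change against the NP40-processed vehicle per replicate, from three independent experiments.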

A0A087WTM7|P04114 = A0A087WTM7|P04114 (UniProt P04114)
How it was run: as §1

A0A087WV29|Q9H0A0 = target: T1, A0A087WV29|Q9H0A0 (UniProt Q9H0A0)
T1 sequence (whole entry): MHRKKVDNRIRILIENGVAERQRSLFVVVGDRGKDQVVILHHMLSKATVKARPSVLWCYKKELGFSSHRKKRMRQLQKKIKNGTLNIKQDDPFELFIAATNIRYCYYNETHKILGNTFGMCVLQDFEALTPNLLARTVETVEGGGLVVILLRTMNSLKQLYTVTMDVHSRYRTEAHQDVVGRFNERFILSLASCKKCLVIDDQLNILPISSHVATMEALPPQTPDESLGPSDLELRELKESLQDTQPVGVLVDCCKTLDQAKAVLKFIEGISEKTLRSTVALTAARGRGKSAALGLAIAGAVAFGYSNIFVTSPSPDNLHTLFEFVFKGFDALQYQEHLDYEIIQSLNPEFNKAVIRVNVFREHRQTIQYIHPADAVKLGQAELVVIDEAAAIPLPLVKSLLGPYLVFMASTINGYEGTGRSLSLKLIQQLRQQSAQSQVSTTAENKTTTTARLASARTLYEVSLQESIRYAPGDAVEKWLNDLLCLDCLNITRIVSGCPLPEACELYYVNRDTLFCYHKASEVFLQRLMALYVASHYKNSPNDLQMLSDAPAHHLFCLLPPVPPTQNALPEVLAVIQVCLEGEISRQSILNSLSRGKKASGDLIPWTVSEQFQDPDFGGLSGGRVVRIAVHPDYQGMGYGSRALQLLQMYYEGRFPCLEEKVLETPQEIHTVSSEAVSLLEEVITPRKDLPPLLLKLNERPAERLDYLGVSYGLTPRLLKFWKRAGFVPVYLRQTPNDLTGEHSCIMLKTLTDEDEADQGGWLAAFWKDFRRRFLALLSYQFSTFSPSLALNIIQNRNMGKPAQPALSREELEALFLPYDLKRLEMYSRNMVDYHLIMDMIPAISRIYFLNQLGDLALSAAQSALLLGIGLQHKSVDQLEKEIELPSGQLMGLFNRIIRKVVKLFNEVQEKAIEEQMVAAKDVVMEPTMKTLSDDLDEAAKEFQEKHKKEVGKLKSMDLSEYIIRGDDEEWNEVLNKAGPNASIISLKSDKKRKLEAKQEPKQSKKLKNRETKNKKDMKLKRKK
How it was run: as §1

[2] = target: T2, A0A087WVA8|Q8IWB9|Q8IWB9-2 (UniProt Q8IWB9)
T2 sequence (whole entry): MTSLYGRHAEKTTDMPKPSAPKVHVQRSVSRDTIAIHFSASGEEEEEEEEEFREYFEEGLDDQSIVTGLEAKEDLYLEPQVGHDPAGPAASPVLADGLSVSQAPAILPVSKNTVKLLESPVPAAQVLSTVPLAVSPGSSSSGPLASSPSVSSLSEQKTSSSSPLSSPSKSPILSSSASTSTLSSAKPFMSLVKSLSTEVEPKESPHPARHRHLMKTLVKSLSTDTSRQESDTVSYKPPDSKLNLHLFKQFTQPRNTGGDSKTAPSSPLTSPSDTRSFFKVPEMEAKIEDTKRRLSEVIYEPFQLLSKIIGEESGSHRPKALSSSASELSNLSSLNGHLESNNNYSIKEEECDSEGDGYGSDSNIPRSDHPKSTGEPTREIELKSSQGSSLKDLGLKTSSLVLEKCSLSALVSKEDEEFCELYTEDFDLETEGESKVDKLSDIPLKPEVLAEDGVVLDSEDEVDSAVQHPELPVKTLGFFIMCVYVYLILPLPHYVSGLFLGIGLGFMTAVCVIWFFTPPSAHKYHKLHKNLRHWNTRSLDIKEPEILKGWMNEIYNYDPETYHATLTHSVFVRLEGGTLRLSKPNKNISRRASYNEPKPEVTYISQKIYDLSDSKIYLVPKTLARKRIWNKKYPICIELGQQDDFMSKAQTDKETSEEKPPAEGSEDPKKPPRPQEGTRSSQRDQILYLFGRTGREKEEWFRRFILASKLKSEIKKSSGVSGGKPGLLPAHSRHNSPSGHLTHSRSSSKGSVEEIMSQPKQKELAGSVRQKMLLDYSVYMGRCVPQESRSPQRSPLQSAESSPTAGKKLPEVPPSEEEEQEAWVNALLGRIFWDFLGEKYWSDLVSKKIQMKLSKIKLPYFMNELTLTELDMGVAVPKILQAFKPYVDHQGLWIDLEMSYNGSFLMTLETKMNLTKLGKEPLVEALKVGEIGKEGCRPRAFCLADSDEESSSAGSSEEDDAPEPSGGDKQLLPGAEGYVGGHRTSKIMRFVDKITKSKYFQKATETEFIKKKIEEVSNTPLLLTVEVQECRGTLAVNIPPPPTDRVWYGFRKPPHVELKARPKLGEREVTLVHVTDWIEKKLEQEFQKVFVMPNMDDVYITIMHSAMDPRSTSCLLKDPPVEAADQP
How it was run: as §1

A0A087WWP8 = A0A087WWP8 (UniProt Q5VWQ0)
Sequence of A0A087WWP8 (Q5VWQ0 whole entry): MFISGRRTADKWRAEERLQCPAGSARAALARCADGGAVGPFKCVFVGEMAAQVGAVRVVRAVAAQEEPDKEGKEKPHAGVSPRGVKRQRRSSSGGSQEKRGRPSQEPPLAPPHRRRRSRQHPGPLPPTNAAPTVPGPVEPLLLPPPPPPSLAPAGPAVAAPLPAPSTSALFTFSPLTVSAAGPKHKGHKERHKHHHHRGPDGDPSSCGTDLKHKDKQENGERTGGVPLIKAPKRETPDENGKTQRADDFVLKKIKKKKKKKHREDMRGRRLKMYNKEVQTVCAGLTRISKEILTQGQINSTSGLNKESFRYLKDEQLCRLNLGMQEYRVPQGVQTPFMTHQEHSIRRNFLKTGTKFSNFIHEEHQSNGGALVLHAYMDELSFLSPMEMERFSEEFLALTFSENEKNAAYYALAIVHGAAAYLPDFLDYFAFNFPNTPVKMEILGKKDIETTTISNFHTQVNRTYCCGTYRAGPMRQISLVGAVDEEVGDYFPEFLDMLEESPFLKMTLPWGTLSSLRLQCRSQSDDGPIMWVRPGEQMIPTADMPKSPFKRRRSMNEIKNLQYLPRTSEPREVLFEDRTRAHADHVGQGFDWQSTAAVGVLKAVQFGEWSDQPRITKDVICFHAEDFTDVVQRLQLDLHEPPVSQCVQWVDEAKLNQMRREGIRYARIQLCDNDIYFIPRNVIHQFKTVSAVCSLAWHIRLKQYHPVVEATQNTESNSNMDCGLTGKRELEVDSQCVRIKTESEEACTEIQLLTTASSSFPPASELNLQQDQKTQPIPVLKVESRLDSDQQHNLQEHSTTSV
How it was run: as §1

Sequence of A0A075B6F5|F5GXR6|Q8IUG5|Q8IUG5-2 (Q8IUG5 whole entry, one chain of several): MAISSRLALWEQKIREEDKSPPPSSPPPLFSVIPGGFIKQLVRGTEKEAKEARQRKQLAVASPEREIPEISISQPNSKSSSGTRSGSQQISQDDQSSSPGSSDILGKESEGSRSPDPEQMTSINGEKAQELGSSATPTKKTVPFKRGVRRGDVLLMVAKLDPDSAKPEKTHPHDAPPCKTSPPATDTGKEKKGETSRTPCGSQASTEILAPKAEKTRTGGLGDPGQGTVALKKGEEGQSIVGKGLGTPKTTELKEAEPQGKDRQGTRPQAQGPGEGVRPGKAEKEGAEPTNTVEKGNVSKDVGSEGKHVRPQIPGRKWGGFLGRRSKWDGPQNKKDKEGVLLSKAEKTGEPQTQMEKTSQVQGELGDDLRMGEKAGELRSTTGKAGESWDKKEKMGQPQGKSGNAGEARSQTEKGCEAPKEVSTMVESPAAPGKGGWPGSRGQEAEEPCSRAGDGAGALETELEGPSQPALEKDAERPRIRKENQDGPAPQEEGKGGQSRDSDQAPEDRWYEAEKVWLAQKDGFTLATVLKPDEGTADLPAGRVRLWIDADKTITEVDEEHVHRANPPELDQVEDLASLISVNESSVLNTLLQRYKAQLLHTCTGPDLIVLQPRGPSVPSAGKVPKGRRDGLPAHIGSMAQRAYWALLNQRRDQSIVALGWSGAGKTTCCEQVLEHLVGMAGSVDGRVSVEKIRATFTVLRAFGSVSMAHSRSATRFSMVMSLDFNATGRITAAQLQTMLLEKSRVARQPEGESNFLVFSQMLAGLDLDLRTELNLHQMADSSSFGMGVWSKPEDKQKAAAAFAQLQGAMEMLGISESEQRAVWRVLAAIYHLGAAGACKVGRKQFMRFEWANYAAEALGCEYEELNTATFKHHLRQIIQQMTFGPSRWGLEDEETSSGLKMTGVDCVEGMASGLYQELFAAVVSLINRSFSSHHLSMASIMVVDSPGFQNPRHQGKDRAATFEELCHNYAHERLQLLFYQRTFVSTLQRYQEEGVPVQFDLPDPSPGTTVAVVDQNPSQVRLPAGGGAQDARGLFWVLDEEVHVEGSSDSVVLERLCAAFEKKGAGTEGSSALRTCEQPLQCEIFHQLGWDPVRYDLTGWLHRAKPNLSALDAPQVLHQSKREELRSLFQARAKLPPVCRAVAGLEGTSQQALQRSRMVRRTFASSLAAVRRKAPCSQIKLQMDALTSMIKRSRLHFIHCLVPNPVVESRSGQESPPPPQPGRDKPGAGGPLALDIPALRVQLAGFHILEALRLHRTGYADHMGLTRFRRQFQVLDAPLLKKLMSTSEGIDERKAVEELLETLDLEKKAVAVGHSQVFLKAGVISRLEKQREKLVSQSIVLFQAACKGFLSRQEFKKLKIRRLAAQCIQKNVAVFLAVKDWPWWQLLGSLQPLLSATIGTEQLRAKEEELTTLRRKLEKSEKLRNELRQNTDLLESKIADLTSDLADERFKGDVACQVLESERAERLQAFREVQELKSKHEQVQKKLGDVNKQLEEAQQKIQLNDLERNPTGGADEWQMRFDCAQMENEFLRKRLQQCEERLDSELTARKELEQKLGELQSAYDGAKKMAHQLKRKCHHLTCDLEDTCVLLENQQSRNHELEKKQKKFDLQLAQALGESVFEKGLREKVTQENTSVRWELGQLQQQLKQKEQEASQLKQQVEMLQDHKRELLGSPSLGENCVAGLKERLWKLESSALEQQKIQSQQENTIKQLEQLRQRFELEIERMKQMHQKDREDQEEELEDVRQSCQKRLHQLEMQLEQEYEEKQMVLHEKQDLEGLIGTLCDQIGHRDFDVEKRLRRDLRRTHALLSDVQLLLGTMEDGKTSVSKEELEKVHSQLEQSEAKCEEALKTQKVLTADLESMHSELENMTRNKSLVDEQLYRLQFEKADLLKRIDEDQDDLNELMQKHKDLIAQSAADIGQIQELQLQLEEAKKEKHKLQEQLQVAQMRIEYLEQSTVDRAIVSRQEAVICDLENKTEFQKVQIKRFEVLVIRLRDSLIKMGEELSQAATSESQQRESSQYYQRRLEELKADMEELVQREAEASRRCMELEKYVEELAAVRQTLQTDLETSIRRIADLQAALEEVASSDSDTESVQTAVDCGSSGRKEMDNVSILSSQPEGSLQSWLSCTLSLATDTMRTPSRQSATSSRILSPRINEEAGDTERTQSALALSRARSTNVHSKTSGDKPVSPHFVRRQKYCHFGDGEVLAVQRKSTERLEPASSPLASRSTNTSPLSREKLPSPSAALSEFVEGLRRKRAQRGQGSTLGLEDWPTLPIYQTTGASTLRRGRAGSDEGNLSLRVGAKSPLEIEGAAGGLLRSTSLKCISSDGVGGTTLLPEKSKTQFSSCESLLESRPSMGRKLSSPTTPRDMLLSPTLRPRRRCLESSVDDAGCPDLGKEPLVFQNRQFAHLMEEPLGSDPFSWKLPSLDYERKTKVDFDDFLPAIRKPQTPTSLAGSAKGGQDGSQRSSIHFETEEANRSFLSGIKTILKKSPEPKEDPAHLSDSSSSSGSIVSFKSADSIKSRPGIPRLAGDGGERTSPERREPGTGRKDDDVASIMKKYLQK

For `Nc1ncnc2c1ncn2[C@@H]1O[C@H](COP(=O)(O)OP(=O)(O)OP(=O)(O)O)[C@@H](O)[C@H]1O` [adenosine triphosphate], the NP40-soluble protein abundance ([1]; concentration: 1mM) was 0.986 ± 0.023, the NP40-soluble protein abundance ([1]; concentration: 2mM) was 0.927 ± 0.014 and the NP40-soluble protein abundance ([1]; concentration: 4mM) was 1.1 ± 0.016. The NP40-soluble protein abundance ([1]; concentration: 6mM) was 1.06 ± 0.022, the NP40-soluble protein abundance ([1]; concentration: 8mM) was 1.14 ± 0.13 and the NP40-soluble protein abundance ([1]; concentration: 10mM) was 1.18 ± 0.18. The NP40-soluble protein abundance (A0A087WTM7|P04114; concentration: 1mM) was 1.09 ± 0.039, the NP40-soluble protein abundance (A0A087WTM7|P04114; concentration: 2mM) was 1.05 ± 0.029 and the NP40-soluble protein abundance (A0A087WTM7|P04114; concentration: 4mM) was 0.98 ± 0.11. It also gave an NP40-soluble protein abundance (A0A087WTM7|P04114; concentration: 6mM) of 0.965 ± 0.086, an NP40-soluble protein abundance (A0A087WTM7|P04114; concentration: 8mM) of 0.976 ± 0.082 and an NP40-soluble protein abundance (A0A087WTM7|P04114; concentration: 10mM) of 0.989 ± 0.074. The NP40-soluble protein abundance (A0A087WV29|Q9H0A0; concentration: 1mM) was 1.2 ± 0.1, the NP40-soluble protein abundance (A0A087WV29|Q9H0A0; concentration: 2mM) was 1.37 ± 0.1 and the NP40-soluble protein abundance (A0A087WV29|Q9H0A0; concentration: 4mM) was 1.59 ± 0.11. The NP40-soluble protein abundance (A0A087WV29|Q9H0A0; concentration: 6mM) was 1.69 ± 0.18, the NP40-soluble protein abundance (A0A087WV29|Q9H0A0; concentration: 8mM) was 2.15 ± 0.14 and the NP40-soluble protein abundance (A0A087WV29|Q9H0A0; concentration: 10mM) was 2.32 ± 0.22. The NP40-soluble protein abundance ([2]; concentration: 1mM) was 1.02 ± 0.043, the NP40-soluble protein abundance ([2]; concentration: 2mM) was 0.975 ± 0.072 and the NP40-soluble protein abundance ([2]; concentration: 4mM) was 0.984 ± 0.062. For the same compound, the NP40-soluble protein abundance ([2]; concentration: 6mM) was 0.982 ± 0.024, the NP40-soluble protein abundance ([2]; concentration: 8mM) was 0.973 ± 0.07 and the NP40-soluble protein abundance ([2]; concentration: 10mM) was 0.993 ± 0.052. The NP40-soluble protein abundance (A0A087WWP8; concentration: 1mM) was 1.48 ± 0.058, the NP40-soluble protein abundance (A0A087WWP8; concentration: 2mM) was 1.53 ± 0.045 and the NP40-soluble protein abundance (A0A087WWP8; concentration: 4mM) was 1.61 ± 0.043.
